Several values for one entry are separate records, joined by “and”; a condition that tells them apart may be missing. Equal values may be shown once. Results filed as inconclusive are left out. Activity calls are given as the source filed them. Unless noted, the call rests on the fitted dose curve; in most records, active means well fitted curve in the direction sought with a large enough effect; inconclusive means small, poorly fitted or top-dose-only effect, or another doubt; inactive means no such curve, though single readings can be large; an effect the other way counts as inactive or inconclusive.
Legend:
[1] = molecular target: Thyroid hormone receptor beta (Homo sapiens) (UniProt P10828); experiment: qHTS assay for small molecule agonists of thyroid hormone receptor beta signaling (AID 588545; calls by dose curve;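 further: 0% = DMSO only and 100% = 10 nM T3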)
Outline: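 Efficacy and EC50 values derive from Hill fits of qHTS titration data, normalized to 10 nM T3 and DMSO-only wells. HEK 293 reporter cells were stimulated for 18 hrs at 37 C, with beta-lactamase activity measured by CCF4 fluorescence.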

[2] = qHTS assay for small molecule antagonists of retinoid X receptor alpha signaling (AID 588546; active means well fitted inhibition curve with a large enough effect in the signal ratio, with a control signal flat, not every such curve was filed as active; the % refers to the signal ratio;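 further: cells stimulated with 9-cis-retinoic acid as agonist; on the % scale 0 is the no-effect control and ±100 the full control effect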); details: HEK293T RXRa-UAS-bla, beta-lactamase ratio, antagonist mode; measured here: W530 green channel, cytotoxicity proxy
Outline: (§1)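 Beta-lactamase reporter inhibition, read as CCF4 fluorescence ratio (ex 405, em 460/530 nm) after 2 h at RT. HEK293T UAS-bla cells, 2500/well, were stimulated with 9-cis-RA at 500 or 100 nM final alongside test compound for 18 h at 37 C.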

[3] = molecular target: Retinoic acid receptor RXR-alpha (Homo sapiens) (UniProt P19793); experiment: as above; details: HEK293T RXRa-UAS-bla, beta-lactamase ratio, antagonist mode
Outline: as §1

[4] = molecular target: Thyroid hormone receptor beta (Homo sapiens) (UniProt P10828); experiment: qHTS assay for small molecule antagonists of thyroid hormone receptor beta signaling (AID 588547; active means well fitted inhibition curve with a large enough effect in the signal ratio, with a control signal flat, not every such curve was filed as active; the % refers to the signal ratio;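 further: cells stimulated with 0.4 nM T3 agonist during compound exposure; series mostly up to about 77 µM; on the % scale 0 is the no-effect control and ±100 the full control effect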); details: TR-UAS-bla HEK293, beta-lactamase ratio, antagonist mode, 18 h
Outline: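 TR-UAS-bla GripTite HEK293 cells in 2% charcoal/dextran FBS medium; compounds 0.59 nM to 92 uM with T3 at 0.4nM final, 18 h at 37 C. Beta-lactamase read by CCF4 fluorescence (460/530 nm); Hill fits gave IC50 and efficacy.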

[5] = molecular target: Voltage-gated inwardly rectifying potassium channel KCNH2 (Homo sapiens) (UniProt Q12809); experiment: qHTS Assay for Small Molecule Inhibitors of the Human hERG Channel Activity (AID 588834);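 further: top concentration of the series differs between compounds; on the % scale 0 is the no-effect control and ±100 the full control effect; lower thallium flux fluorescence means stronger hERG block; nearly all actives have a fitted effect of over 50% in size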
Outline: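 U2OS cells transduced with hERG via BacMam (MOI ~100), plated 2000/well, loaded with FluxOR thallium dye, compound ~10 min, then stimulation buffer; fluorescence decrease read kinetically; AC50 from Hill fits.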

[6] = molecular target: Luciferin 4-monooxygenase (Photinus pyralis) (UniProt P08659); experiment: Biochemical firefly luciferase enzyme assay for NPC (AID 624030); further: nearly all actives have a fitted effect of over 70% in size; further: potency means the concentration at half of the fitted maximal effect
Outline: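 Purified P. pyralis luciferase at 10 nM in 50 mM Tris Acetate (final), luminescence read within 5 minutes of enzyme addition to compounds. Activity normalised to PTC124 versus DMSO; concentration-response curves classed by r2, magnitude and activity.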

[7] = S16 Schwann cell PMP22 intronic element firefly luciferase assay (AID 624032); further: nearly all actives have a fitted effect of over 30% in size; further: potency means the concentration at half of the fitted maximal effect
Outline: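 Rat S16 Schwann cells stably carrying firefly luciferase driven by a PMP22 intronic element, in 10% FBS, treated 24 h at 37 C. ONE-Glo luminescence normalized to PTC124 control and DMSO (0%); curves classed by r2, magnitude and activity.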

[8] = S16 Schwann cell PMP22 intronic element beta-lactamase assay (AID 624044; calls by dose curve;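 further: 0% = DMSO and -100% = potassium clavulanate positive control; nearly all actives have a fitted effect of over 15% in size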)
Outline: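 Rat S16 Schwann cells with beta-Lac driven by a PMP22 intronic element, compound-treated 24 h at 37 °C. LiveBLAzer FRET B/G read: 460 nm normalized to potassium clavulanate vs DMSO; 535 nm FRET as viability; concentration-effect curves classified.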

[9] = S16 Schwann cell viability assay (CellTiter-Glo assay) (AID 624031);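 further: native untransfected S16 rat Schwann cells; cellular ATP luminescence as a viability measure; series mostly up to about 58 µM; plate controls were DMSO-treated cells for no effect and cell-free wells for full effect; nearly all actives have a fitted effect of over 70% in size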
Outline: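 Cells were seeded at 500-750 per well in phenol red-free DMEM with 10% FBS and left overnight. Compounds or DMSO were pinned in, incubation ran 24 h at 37 °C/5% CO2, then CellTiter-Glo reagent was added and luminescence measured.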

[10] = molecular target: Glutaminase kidney isoform, mitochondrial (Homo sapiens) (UniProt O94925); experiment: qHTS for Inhibitors of Glutaminase (GLS): LOPAC Validation (AID 624146);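 further: glutamate product detected by oxidase and peroxidase coupled Amplex red fluorescence gain; series mostly up to about 46 µM; on the % scale 0 is the no-effect control and ±100 the full control effect; nearly all actives have a fitted effect of over 60% in size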
Outline: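 Enzyme dispensed in phosphate buffer (45 mM, pH 8.2, 0.02% Tween-20), compounds pinned in, then 1 mM L-glutamine solution and the glutamate oxidase–HRP–Amplex Red mix added; fluorescence read immediately and again after 30 min at room temperature.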

[11] = qHTS of Trypanosoma Brucei Inhibitors: LOPAC Validation (AID 624147); further: 0% is about no effect
Outline: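 Quantitative HTS: titrated library compounds versus trypanosomal pyruvate kinase in TEA buffer (pH 7.2) containing KCl, MgCl2, BSA and Tween-20. Reactions were initiated with ADP, 130 uM final. Kinase-Glo Plus luminescence was read after 45 min at RT.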

[12] = molecular target: Glucagon-like peptide 1 receptor (Homo sapiens) (UniProt P43220); experiment: qHTS of GLP-1 Receptor Agonists: LOPAC Validation (AID 624148);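 further: 0% is about no effect; higher luminescence signal means agonism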
Outline: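 HEK293 cells stably co-expressing GLP-1R and a cAMP-responsive luciferase reporter, plated 12 hours before compound, then incubated 4-6 hr at 37 deg C. Luminescence read 12 min after detection reagent.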

[13] = qHTS of Nrf2 Activators: LOPAC Validation (AID 624149); further: 0% is about no effect
Outline: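 ARE reporter activation measured in AREc32 firefly luciferase cells after 24 hr compound exposure; Steady-Glo luminescence.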

[14] = HTS Assay for Allosteric Antagonists of the Human D2 Dopamine Receptor: Hit Validation in HTRF (AID 624455);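 further: stable D1 dopamine receptor cell line scored for blocking the D1 response; on the % scale 0 is the no-effect control and ±100 the full control effect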
Outline: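 Signal from an HTRF read-out in D1-expressing stable cells gave hit activity as inhibition of the D1 response.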

Thyroid hormone receptor beta (Homo sapiens), sequence (P10828 whole entry, looked up): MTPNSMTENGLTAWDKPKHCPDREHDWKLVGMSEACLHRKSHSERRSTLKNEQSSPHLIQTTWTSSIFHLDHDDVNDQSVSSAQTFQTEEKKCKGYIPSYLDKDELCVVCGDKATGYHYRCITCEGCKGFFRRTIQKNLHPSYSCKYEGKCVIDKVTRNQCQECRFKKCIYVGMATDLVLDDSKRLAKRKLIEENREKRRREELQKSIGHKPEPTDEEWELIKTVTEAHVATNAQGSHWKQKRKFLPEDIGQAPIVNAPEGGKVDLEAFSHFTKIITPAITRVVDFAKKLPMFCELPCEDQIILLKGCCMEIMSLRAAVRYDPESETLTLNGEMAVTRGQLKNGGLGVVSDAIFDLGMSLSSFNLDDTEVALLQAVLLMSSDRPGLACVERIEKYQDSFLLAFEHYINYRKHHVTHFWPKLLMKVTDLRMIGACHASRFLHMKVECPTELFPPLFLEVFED
Luciferin 4-monooxygenase (Photinus pyralis), sequence (P08659 whole entry, looked up): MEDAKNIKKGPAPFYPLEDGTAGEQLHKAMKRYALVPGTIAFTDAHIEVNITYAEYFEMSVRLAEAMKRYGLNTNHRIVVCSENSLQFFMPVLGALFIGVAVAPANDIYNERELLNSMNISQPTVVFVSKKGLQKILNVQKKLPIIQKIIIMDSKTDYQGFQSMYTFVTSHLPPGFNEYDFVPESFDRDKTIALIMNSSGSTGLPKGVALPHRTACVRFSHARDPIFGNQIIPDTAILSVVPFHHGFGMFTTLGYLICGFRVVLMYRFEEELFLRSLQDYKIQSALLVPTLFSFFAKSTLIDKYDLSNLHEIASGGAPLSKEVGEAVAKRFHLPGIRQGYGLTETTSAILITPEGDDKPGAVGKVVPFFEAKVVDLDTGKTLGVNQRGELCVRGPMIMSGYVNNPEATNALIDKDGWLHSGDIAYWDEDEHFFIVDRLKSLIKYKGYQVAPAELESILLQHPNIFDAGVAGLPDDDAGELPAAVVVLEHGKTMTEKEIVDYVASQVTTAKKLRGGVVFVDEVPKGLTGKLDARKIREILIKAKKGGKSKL
Voltage-gated inwardly rectifying potassium channel KCNH2 (Homo sapiens), sequence (Q12809 whole entry, looked up): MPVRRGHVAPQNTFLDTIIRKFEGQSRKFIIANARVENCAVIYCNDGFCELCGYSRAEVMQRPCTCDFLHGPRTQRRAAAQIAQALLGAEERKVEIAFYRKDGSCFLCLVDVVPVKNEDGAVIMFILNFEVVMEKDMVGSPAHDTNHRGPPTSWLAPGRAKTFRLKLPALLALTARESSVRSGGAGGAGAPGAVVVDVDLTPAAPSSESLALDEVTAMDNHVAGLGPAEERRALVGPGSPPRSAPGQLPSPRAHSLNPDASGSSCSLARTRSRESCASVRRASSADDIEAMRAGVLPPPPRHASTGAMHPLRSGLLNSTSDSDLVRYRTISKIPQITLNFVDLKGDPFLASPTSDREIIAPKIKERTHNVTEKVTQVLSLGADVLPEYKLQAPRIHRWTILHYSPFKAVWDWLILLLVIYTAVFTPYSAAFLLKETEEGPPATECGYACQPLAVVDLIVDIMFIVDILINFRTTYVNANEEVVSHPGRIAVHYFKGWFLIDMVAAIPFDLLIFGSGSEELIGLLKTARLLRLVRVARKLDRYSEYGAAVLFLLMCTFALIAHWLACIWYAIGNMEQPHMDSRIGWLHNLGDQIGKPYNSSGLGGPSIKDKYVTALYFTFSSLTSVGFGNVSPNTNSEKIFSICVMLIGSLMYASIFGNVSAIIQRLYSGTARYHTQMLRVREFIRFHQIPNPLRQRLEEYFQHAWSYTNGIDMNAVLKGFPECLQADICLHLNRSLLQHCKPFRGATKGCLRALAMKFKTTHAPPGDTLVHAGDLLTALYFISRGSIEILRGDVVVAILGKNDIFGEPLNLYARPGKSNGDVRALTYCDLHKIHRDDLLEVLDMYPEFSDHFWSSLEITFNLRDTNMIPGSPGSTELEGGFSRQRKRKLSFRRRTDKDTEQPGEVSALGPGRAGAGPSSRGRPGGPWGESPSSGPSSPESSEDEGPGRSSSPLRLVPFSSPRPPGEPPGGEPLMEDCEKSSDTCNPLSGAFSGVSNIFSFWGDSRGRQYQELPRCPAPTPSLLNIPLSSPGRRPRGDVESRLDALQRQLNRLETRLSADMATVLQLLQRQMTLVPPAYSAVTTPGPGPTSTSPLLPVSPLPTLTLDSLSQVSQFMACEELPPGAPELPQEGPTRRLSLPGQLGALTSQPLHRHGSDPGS
Retinoic acid receptor RXR-alpha (Homo sapiens), sequence (P19793 whole entry, looked up): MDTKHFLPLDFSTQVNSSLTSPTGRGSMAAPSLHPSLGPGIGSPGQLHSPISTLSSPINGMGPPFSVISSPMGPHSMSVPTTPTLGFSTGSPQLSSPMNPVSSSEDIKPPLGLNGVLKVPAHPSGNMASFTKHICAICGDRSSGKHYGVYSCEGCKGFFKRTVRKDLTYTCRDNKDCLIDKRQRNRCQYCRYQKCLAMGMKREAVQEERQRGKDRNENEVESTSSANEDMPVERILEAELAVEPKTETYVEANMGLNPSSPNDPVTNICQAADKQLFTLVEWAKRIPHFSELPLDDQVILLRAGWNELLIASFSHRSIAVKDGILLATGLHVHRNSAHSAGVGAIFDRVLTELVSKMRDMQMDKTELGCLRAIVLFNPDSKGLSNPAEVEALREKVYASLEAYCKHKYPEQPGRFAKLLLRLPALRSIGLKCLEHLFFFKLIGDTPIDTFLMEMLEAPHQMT
Glutaminase kidney isoform, mitochondrial (Homo sapiens), sequence (O94925 whole entry, looked up, canonical isoform): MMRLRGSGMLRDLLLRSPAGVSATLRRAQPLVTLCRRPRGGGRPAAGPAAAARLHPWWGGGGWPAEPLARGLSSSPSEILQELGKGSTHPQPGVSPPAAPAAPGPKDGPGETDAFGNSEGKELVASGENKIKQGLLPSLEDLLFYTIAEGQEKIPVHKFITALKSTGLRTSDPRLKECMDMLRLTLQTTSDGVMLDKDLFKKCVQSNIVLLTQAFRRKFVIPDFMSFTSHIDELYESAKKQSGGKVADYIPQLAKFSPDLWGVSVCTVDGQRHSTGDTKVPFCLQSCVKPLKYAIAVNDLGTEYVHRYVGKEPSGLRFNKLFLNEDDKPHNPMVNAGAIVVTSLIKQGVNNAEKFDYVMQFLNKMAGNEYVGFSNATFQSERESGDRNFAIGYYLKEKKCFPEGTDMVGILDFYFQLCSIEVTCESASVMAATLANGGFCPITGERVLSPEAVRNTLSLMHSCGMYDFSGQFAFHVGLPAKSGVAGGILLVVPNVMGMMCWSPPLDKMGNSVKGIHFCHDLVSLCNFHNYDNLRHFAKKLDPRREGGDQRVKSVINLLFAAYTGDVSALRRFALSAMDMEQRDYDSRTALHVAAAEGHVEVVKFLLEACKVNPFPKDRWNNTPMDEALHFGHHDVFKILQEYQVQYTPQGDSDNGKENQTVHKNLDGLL
Glucagon-like peptide 1 receptor (Homo sapiens), sequence (P43220 whole entry, looked up): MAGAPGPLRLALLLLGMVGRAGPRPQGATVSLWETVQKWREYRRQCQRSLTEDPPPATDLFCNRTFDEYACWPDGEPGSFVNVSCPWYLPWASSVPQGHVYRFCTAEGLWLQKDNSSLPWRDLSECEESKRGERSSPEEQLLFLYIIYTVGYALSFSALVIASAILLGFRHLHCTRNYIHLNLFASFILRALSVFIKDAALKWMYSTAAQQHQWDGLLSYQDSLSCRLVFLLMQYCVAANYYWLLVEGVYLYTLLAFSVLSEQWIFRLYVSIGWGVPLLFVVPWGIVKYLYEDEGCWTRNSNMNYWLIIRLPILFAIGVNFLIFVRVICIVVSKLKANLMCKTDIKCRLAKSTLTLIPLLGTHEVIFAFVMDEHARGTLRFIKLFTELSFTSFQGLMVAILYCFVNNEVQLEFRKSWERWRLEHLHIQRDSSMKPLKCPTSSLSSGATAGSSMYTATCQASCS

O=c1cc(-c2ccccc2)oc2ccccc12
active: Potency [6] 20.9 µM
-11.8%: max response [2]
inactive: outcome [1] | max response [3] -22.5% | activity change % (negative = inhibition) [4] -4.06% and 9.92% | Potency [5]

Nc1nc2ccc([N+](=O)[O-])cc2s1
inactive: max response [3] 16.9% | activity change % (negative = inhibition) [4] -2.47% | Potency [5]
0.666%: max response [2]

CC(C)OC(=O)c1cc(C(=O)OC(C)C)cc([N+](=O)[O-])c1
inactive: max response [3] -4.84% | activity change % (negative = inhibition) [4] 6.57% | Potency [6]
-0.986%: max response [2]

Nc1ccc([N+](=O)[O-])cc1O
3.08% and -8.59%: max response [2]
inactive: outcome [1] | max response [3] -3.43% and -7.43% | activity change % (negative = inhibition) [4] 10% and 1.31% | Potency [5] | Potency [6]

O=C(O)c1cc(O)c(O)c(O)c1
3.69%: max response [2]
inactive: outcome [1] | max response [3] -2.74% | activity change % (negative = inhibition) [4] -16.5% | Potency [5] | Potency [6] | Potency [7] | Potency [8]

C=CCCCCCCCCC(=O)O
-3.51%: max response [2]
inactive: outcome [1] | max response [3] -16.4% | activity change % (negative = inhibition) [4] -5.71% | Potency [5] | Potency [6] | Potency [9] | Potency [7]

NCCO
-11.1%: max response [2]
inactive: max response [3] 21.6% | activity change % (negative = inhibition) [4] -5.7% | Potency [5] | Potency [6]

O=C(Nc1ccccc1)c1cc([N+](=O)[O-])ccc1Cl
inactive: outcome [1] | max response [3] -13.8% | activity change % (negative = inhibition) [4] 9.48% | Potency [5] | Potency [10] | Potency [11] | outcome [12] | outcome [13] | Potency [14]
-9.1%: max response [2]

N=C1N=C(N)c2cc3ccccc3cc21
-9.13%: max response [2]
inactive: outcome [1] | max response [3] 48.9% | activity change % (negative = inhibition) [4] 8.6% | Potency [6]

C#C[C@]1(O)CC[C@H]2[C@@H]3CCc4cc(O)ccc4[C@H]3CC[C@@]21C
inactive: outcome [1] | activity change % (negative = inhibition) [4] -23% | Potency [5] | Potency [9] | Potency [8]
active: Potency [7] 12.8 µM

O=C(O)[C@H](O)[C@@H](O)[C@H](O)[C@H](O)CO
inactive: outcome [1] | max response [3] 4.17% | activity change % (negative = inhibition) [4] 19.6% | Potency [5] | Potency [6] | Potency [9] | Potency [7]
-7.65%: max response [2]

CC(C)NCC(O)COc1cccc2ccccc12 (stereo not drawn)
inactive: outcome [1] | max response [3] -18.2% | activity change % (negative = inhibition) [4] -9.73% and -17.8% | Potency [10] | outcome [12] | outcome [13] | Potency [14]
8.19%: max response [2]

Source: PubChem BioAssay (NCATS)
